Screening results: PubChem, National Center for Advancing Translational Sciences (NCATS)
This is one part of a sample in which hits are shown more often than they occur.
L3MBTL1 inh = blocks human L3MBTL1 | Q9Y468 | Potency, µM (top dose mostly 57.1 µM), inactives show at the top dose activity, negative = inhibition, actives largely listed as inhibitors | AlphaScreen L3MBTL1–H3K9me1 peptide binding | 0.66% of 230,000 active; note: nearly all actives have a fitted effect of over 60% in size
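AlphaScreen proximity signal between nickel-chelate acceptor and streptavidin donor beads (final 10 ug/mL) reports binding of 50 nM L3MBTL1 to 75 nM biotin-H3 K9me1 peptide; complex incubated with compounds 30 min at room temperature; cefsulodin titration as control.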
KDM4E inh = JMJD2E (human) inhibition; JMJD2E catalytic domain, FDH-coupled NADH fluorescence (FDH is formaldehyde dehydrogenase); Potency, µM (top dose mostly 57.1 µM), for inactives: at the highest dose activity change, negative = inhibition, usual class: inhibitors; 1.6% of 230,000 active; AID 2147; active = well fitted inhibition curve with a large enough effect, not every such curve was filed as active; inconclusive = small, poorly fitted or top-dose-only effect, or another doubt; inactive = no such curve, though single readings can be large or run the other way;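 note: 0% = wells with enzyme and -100% = buffer wells without enzyme; nearly all actives have a fitted effect of over 50% in size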
BLM inh = blocks DNA unwinding by human BLM helicase; P54132; 0.2% of 350,000 active; recombinant BLM DNA unwinding, fluorescence dequenching; Potency, µM (top dose mostly 56.1 µM), for the others: at the top dose activity change, negative = inhibition, actives largely listed as inhibitors;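 note: plate controls were vehicle for no effect and no enzyme for full effect; nearly all actives have a fitted effect of over 35% in size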
RECQ1 helicase = blocks DNA unwinding by human RECQ1; P46063; RECQ1 DNA unwinding, red fluorescence kinetic read; Potency, µM (highest dose often 57.3 µM), for the others: at the highest dose activity, negative = inhibition, actives largely listed as inhibitors; 0.54% of 240,000 active; AID 2549;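 note: plate controls were vehicle for no effect and no enzyme for full effect; nearly all actives have a fitted effect of over 30% in size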
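50 nM RECQ1T1 preincubated 15 min with compound in Tris pH 8.0 buffer with MgCl2, DTT, Tween-20 and 2.5 ug/ml poly(dI-dC); started with 200 nM TAMRA/BHQ-2 forked duplex and 2 mM ATP. Unwinding read as fluorescence (525/598 nm), two reads 2 h apart.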
APE1 inh = inhibitors of human APE1 endonuclease. recombinant APE1, TAMRA/BHQ-2 abasic DNA cleavage fluorescence. Potency, µM (titrated, usually from 65.8 µM), for inactives: at the top dose activity change, negative = inhibition, most hits filed as inhibitors. 0.35% of 350,000 active. AID 2517;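 note: plate controls were vehicle for no effect and reference inhibitor for full effect; nearly all actives have a fitted effect of over 55% in size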
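0.75 nM APE1 + cpd, 15 min RT; start w/ 50 nM TAMRA/BHQ-2 THF-abasic dsDNA; kinetic fluor 525/598 nm ×3 reads @60 s; Δ(read3−read1); normalized to DMSO and NSC13755 control wells.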
TDP1 inh = blocks human tyrosyl-DNA phosphodiesterase 1. Q9NUW8. 0.28% of 350,000 active. Potency, µM (highest dose often 130 µM), for the others: top-dose activity change, negative = inhibition, hits mostly inhibitors. recombinant TDP1, AlphaScreen DNA substrate cleavage; note: nearly all actives have a fitted effect of over 40% in size
Target sequence (Q9NUW8 whole entry, looked up): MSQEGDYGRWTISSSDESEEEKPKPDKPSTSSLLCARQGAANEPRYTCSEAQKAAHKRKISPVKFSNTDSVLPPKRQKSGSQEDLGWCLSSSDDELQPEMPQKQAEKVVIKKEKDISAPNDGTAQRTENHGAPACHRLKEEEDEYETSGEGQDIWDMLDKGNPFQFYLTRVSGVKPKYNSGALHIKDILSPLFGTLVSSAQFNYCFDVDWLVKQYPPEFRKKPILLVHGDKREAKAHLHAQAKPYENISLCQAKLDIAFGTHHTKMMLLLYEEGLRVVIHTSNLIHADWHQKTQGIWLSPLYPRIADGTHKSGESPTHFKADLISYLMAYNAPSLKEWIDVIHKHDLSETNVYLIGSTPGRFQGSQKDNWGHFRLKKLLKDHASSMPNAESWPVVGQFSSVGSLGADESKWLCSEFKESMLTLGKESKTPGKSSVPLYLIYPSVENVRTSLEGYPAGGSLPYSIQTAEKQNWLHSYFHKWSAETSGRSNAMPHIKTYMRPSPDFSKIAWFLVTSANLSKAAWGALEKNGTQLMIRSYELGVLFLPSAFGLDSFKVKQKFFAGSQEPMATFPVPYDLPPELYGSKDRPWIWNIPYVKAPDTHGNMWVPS
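Compounds were preincubated with Tdp1 (1 nM final) for 15 min at room temperature before substrate (15 nM final) started a 5 min reaction; beads (10 ug/ml final) were then added for 10 min before AlphaScreen detection.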
The depositor's hits bear a star; i = inactive; ? = inconclusive; . = no result shown; ! = repeats disagree; [ ] = another dose, or the depositor's remark. Unless noted, calls come from the whole dose curve; as a rule, active = well fitted curve in the direction sought with a large enough effect; inconclusive = small, poorly fitted or top-dose-only effect, or another doubt; inactive = no such curve, though single readings can be large; an effect the other way counts as inactive or inconclusive. Unless noted, % is set by controls: 0 for no effect and ±100 for the full control effect; potency is the fitted concentration of half-maximal effect.

SMILES | L3MBTL1 inh | KDM4E inh | BLM inh | RECQ1 helicase | APE1 inh | TDP1 inh
CCc1ccccc1NC(=O)Cn1nnc2sc3c(c2c1=O)CCC(C(C)(C)C)C3 (stereo not given) | . | . | -10% | . | . | 0%
CCN(CC)c1ccc(NC(=O)C2CC(=O)N(Cc3ccccc3)C2)cc1 (stereo not given) | 32µM* | -10% | -2% | -15% | -9% | 3%
O=C1C=CC(=O)C2=C1C1c3ccccc3C2c2ccccc21 | . | 14µM* | -10% | -18% | -5% | 6%
O=Nc1c(O)[nH]c2ccc(F)cc12 | -1% | 3% | -2% | -3% | 1% | -3%
COc1ccc(OC)c(NC(=O)CN(C)S(=O)(=O)c2ccc(C(=O)N3CCOCC3)s2)c1 | . | . | -2% | . | . | -4%
O=C(C[C@H]1C/C=C\CC[C@@H](Cc2ccc(F)cc2)C(=O)OCCNC1=O)NCCO | -2% | . | . | . | 11µM* | 1%
O=S(=O)(Nc1cc(Sc2ncn[nH]2)c(O)c2ccccc12)c1ccccc1 | . | 13µM* | 28µM* | -7% | 3% | 11%
Cc1cc(C)c2c(CC(=O)Nc3cc(C(F)(F)F)ccc3Cl)coc2c1 | . | . | 0% | . | . | 2%
Cc1ccc(C)c(SC2=NS(=O)(=O)c3ccccc32)c1 | . | . | . | . | . | 1%
Cc1cnc(CNc2cc(-c3ccc(N(C)C)cc3)ncn2)cn1 | . | . | -5% | 1% | 0% | .
Cc1ccc(C(=O)NCc2ccco2)cc1 | 39% | . | 1% | . | 2% | 3.2µM*
CN(C)c1oc(-c2cccc3ccccc23)nc1C#N | . | . | . | . | 52% | .
COc1cc(NC(=O)CN2Cc3ccccc3C2=O)cc(OC)c1OC | . | . | 0% | . | . | 1%
Cc1ccc(NS(=O)(=O)c2cccc(F)c2)cc1C | . | . | . | . | . | 0%
CN1COc2ccc3ccccc3c2C1 | . | 14µM* | 2% | -4% | 1% | 0%
COc1cc(/C=C2/SC(=S)N(c3c(C)n(C)n(-c4ccccc4)c3=O)C2=O)ccc1O | -7% | 5% | -9% | 22µM* | -10% | 4%
Cc1ccc(N=Cc2cccc(O)c2O)c(C)c1 | 32µM* | 14µM* | -21% | -13% | -11% | 12%
Cc1cc2c(s1)c1cnn(Cc3ccc(F)c(F)c3F)c(=O)c1n2C | . | . | . | . | . | -3%
COc1cc(OC)cc(C(=O)Oc2ccc(/C=N/Nc3nc4ccccc4s3)cc2OC)c1 | -6% | 35µM* | 0% | -1% | -2% | 5%
CCCCC(C)/C=C(C)/C=C(\C)C(=O)NC1=CC(O)(/C=C/C=C/C=C/C(=O)NC2=C(O)CCC2=O)C2OC2C1=O (stereo not given) | . | . | ? | ? | ? | -10%
O=CN/N=C/c1c(O)ccc2ccccc12 | -13% | 11µM* | -1% | -20% | -3% | 6%
CN(Cc1ccco1)c1ncnc2ccc(-c3cccc(Cl)c3)cc12 | 4% | . | . | . | 26% | .
Cc1nccc2oc(=O)c(NC(=O)c3ccc(Cl)cc3)cc12 | 27% | 5% | -3% | i | -5% | -6%
CCn1c(=S)sc2c(=O)n(CC(=O)Nc3ccccc3C(F)(F)F)c(C)nc21 | . | . | -25% | . | -18% | 45µM*
O=C(NC(=S)NNC(=O)c1ccccc1O)c1ccco1 | -17% | 7.1µM* | 2% | 1% | -1% | 8%
Cn1cccc1/C=C1\SC(=S)N(NC(=O)c2ccccc2O)C1=O | -17% | -8% | -4% | -1% | -1% | .
